Screening results (PubChem BioAssay)
An excerpt weighted towards active compounds, which were near 11% of everything screened.
HEK293 tox: HEK 293 cell cytotoxicity. HEK 293 viability, ATP luminescence (CellTiter-Glo), 48-72 h. actives 6.6% (n = 94,000). Potency, µM (top dose mostly 115 µM), inactives show top-dose activity change, negative = cytotoxicity, usual class: inhibitors. AID 1345083; note: nearly all actives have a fitted effect of over 60% in size
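Cells seeded first (HEK 293, 250 cells/well), then compound added by pintool. Incubation ran 48 or 72 hr at 37 degree Celsius. CellTiter-Glo was added and luminescence imaged after 10 min at room temperature.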
3T3 cytotox: kills NIH 3T3 cells; NIH 3T3 viability, CellTiter-Glo ATP luminescence, 48-72 h; Potency, µM (series often up to 96.7 µM), for the others: at the top dose activity change, negative = cytotoxicity, hits mostly inhibitors; actives 4.3% (n = 94,000); AID 1345082; note: nearly all actives have a fitted effect of over 55% in size
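Cytotoxicity was measured by CellTiter-Glo ATP luminescence after 48 or 72 h compound exposure at 37 °C. Mouse NIH 3T3 fibroblasts were seeded at 400 cells/well and dosed by 23 nL pin transfer.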
FLuc inh: Photinus pyralis luciferase inhibition. purified P. pyralis luciferase, luminescence, biochemical. Potency, µM (highest dose often 115 µM), hits mostly inhibitors. actives 2.5% (n = 76,000); note: nearly all actives have a fitted effect of over 65% in size
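FLuc 10nM, D-luciferin 10uM, ATP 10uM, Mg acetate 10mM, Tris acetate pH 7.5, Tween/BSA; cpd qHTS; enzyme added last; CCD luminescence.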
NPR1 antag: blocks ANP-stimulated signaling of human Npr1 receptor; P16066; HEK293 hNpr1 GloSensor cGMP, ANP-stimulated luminescence; Potency, µM (highest dose often 46.3 µM), for inactives: top-dose activity change, negative = inhibition, hits mostly inhibitors; actives 1.6% (n = 76,000); AID 1347048; calls by dose curve; note: nearly all actives have a fitted effect of over 60% in size
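HEK293 cells stably expressing human Npr1 and cGMP GloSensor pGS-40F, loaded 2 h with 2% GloSensor reagent, given compound 30 min at room temperature. Luminescence read before and 20 min after 0.1 nM hNppA.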
An asterisk follows results filed as active; i = inactive; ? = inconclusive; . = not tested or not shown; ! = not active in a repeat; [ ] = another dose, or the depositor's remark. Unless noted, calls come from the whole dose curve; as a rule, active = well fitted curve in the direction sought with a large enough effect; inconclusive = small, poorly fitted or top-dose-only effect, or another doubt; inactive = no such curve, though single readings can be large; an effect the other way counts as inactive or inconclusive. % is set by controls: 0 for no effect and ±100 for the full control effect; potency is the fitted concentration of half-maximal effect.

SMILES	HEK293 tox	3T3 cytotox	FLuc inh	NPR1 antag
O=C(c1[nH]nc2c1COc1ccccc1-2)N1CCC(Cc2nncn2CC2CC2)CC1	-28.3%	39.8µM*	i	-0.1%
COc1cccc(CN2Cc3nc(-c4c(C)noc4C)ccc3OCC2=O)c1	?	39.8µM*	i	-7.0%[70.6 µM]
N#Cc1ccc(C(=O)N2CCC[C@H]2c2nc(-c3ccccc3)no2)cc1	?	-17.7%	i	-9.8%
O=C(NCc1ccccc1Cl)C1CCCN(Cc2cccc(-c3ccsc3)c2)C1 (stereo not given)	22.4µM*	12.6µM*	.	.
COc1nccnc1NC1CCN(C(=O)c2ccccc2C)CC1	11.3%	3.2%	i	2.1%
O=C(Cc1c[nH]c2ncc(-c3cccnc3)cc12)Nc1ccccc1	?	25.1µM*	i	-1.1%[70.6 µM]
CN(Cc1ccc(-c2ccccc2)cc1)Cc1ccnn1C	25.1µM*	?	?	20µM*
Cc1cccc(C(=O)Nc2c(N3CCCCC3)c(-c3cccc(F)c3)nn2C)c1	39.8µM*	44.7µM*	.	.
O=C1NCCCCCCN(C(=O)c2ccncc2)[C@H]2C[C@H](c3nc(Cc4ccccc4)no3)C[C@@H]12	2.6%	-13.0%	i	-16.7%
Cc1cc(Cn2cc3c4c(cccc42)[C@H](CC(C)C)N[C@H](C(=O)NCCN(C)C)C3)no1	35.5µM*	22.4µM*	i	6.3%
Cc1ccc(-c2cccc(CN3CCCC3C(=O)NCc3cccc(Cl)c3)c2)cc1Cl (stereo not given)	39.8µM*	35.5µM*	.	.
O=C(NCCc1ccccc1)C1CCN(C(=O)c2ccc(-c3cccs3)cc2)CC1	-22.5%	-23.8%	.	.
COc1cccc(CN2CCCC(C(=O)NCc3ccccc3)CCNC(=O)CC2)c1 (stereo not given)	i	-0.9%	i	0.2%
Cc1cn2nc(C(=O)Nc3ccccc3)cc2c(N(C)Cc2ccccc2)n1	?	?	i	14.8%
COc1ccccc1NC(=O)c1cc2c(N3CCSCC3)nc(C)cn2n1	50.1µM*	-10.1%	i	1.8%
CC(=O)NC1(C)CCN(Cc2ccc(-c3ccc(Oc4ccccc4)cc3)cc2)C1 (stereo not given)	?	12.6µM*	22.4µM*	17.8µM*
CCN1C(=O)CCN(Cc2cccc(C)c2)CC12CCOCC2	-5.6%	-16.6%	.	.
CN(C)c1ccc(-c2nnc([C@H]3CCN(C(=O)c4ccccn4)C3)o2)cc1	?	-12.4%[174 µM]	20µM*	-15.0%[70.6 µM]
CNC(=O)c1cc(C2CC2)nc2c1c(C1CCCN1C(=O)c1ccc(Cl)cc1)nn2C (stereo not given)	2.5%	-22.3%	.	.
Fc1cccc(-c2cc3c(cn2)CN(Cc2ccncc2)CCN3)c1	?	-23.3%[138 µM]	39.8µM*	-23.3%[70.6 µM]
COc1ccccc1-c1cnc2n[nH]c(-c3sccc3C)c2n1	89.1µM*	?	i	-19.3%[70.6 µM]
COc1ccc2cc(C3CN(Cc4cc5n(n4)CCNC5)CCO3)ccc2c1 (stereo not given)	?	?	i	-20.8%
COc1ccc2c(C)c(C(=O)N(C)Cc3csc(C(C)C)n3)oc2c1	44.7µM*	?	i	1.4%
CC(=O)NC1(C)CCN(Cc2ccccc2-c2ccccc2Oc2ccccc2)C1 (stereo not given)	?	79.4µM*	i	-18.0%[70.6 µM]
CC1=C[C@@H](CNC(=O)c2ccccn2)[C@H](C(C)C)C[C@H]1CC(=O)N1CCCC1	?	100µM*	i	-4.1%[70.6 µM]
SMILES	HEK293 tox	3T3 cytotox	FLuc inh	NPR1 antag
COc1ccc(-c2cc(N3CCC(NC(=O)c4cccc(OC(F)(F)F)c4)C3)n[nH]2)cc1 (stereo not given)	39.8µM*	?	i	-9.6%
COc1ccc(CN2C=C(C(=O)OCc3noc(-c4ccc(C)c(C)c4)n3)C(C)=NS2(=O)=O)cc1	?	-25.5%	i	?
Cc1ccc(-c2cccc(CN3CCCC(NC(=O)Cc4ccccn4)C3)c2)cc1Cl (stereo not given)	-20.4%	25.1µM*	.	.
CN(Cc1ccc(-c2ccccc2)cc1)C(=O)Cc1ccc(F)cc1	50.1µM*	35.5µM*	i	-24.4%[70.6 µM]
OC1CN(Cc2ccccc2)CCN(Cc2cn[nH]c2-c2ccc(Cl)cc2)C1 (stereo not given)	?	?	i	-7.0%
Cc1ccc2oc([C@H]3CCN(C(=O)C4CC4)C3)nc2c1	?	-18.6%[174 µM]	35.5µM*	5.1%[70.6 µM]
CS(=O)(=O)N1CCC(CC(=O)N2CC=C(c3ccccc3)CC2)C1 (stereo not given)	-12.1%	-13.0%	i	-11.7%
COc1ccccc1Nc1ccnc(N2CCCC(C(=O)NCc3ccc(F)cc3)C2)n1 (stereo not given)	14.1µM*	20µM*	.	.
Cc1cc(C2CC(C(=O)NCCc3ccccc3)CN(C(=O)NC(C)C)C2)ccc1F (stereo not given)	39.8µM*	?	i	3.5%
Cc1noc(C)c1-c1cc(-c2cccc(O)c2)cn2cncc12	?	25.1µM*	i	-1.8%[70.6 µM]
Cc1cc(C(=O)N2CCCN(S(C)(=O)=O)C(c3ccccc3)CC(=O)NCC2)n(C)n1 (stereo not given)	-17.3%	-21.2%	i	-3.5%
O=C1N(Cc2ccccc2)c2ccccc2C12CCN(Cc1cncs1)C2 (stereo not given)	?	?	i	2.3%
O=C(NCCc1ccc(F)cc1)C1CCCN(Cc2cccc(-c3cccs3)c2)C1 (stereo not given)	28.2µM*!	?	.	.
CNC(=O)c1cc(C2CC2)nc2c1c(C1CCCN1C(=O)c1ccncc1)nn2C (stereo not given)	-1.9%	-23.7%	.	.
Cc1ccc(-c2cn3c(n2)CO[C@@H](CNCc2ccc(Cl)cc2)C3)cc1	56.2µM*	44.7µM*	?	?
COc1cccc(C(=O)NC[C@@H]2CC[C@H]3C[C@@H]2C3(C)C)c1	89.1µM*	?	i	-1.3%[70.6 µM]
COc1ccccc1OCc1cc(C(=O)NCc2cccc(C)c2)n[nH]1	?	-28.2%	i	-0.3%
CC(C)(C)OC(=O)N1CC(Nc2ccccc2O)C1	-13.4%[172 µM]	-24.0%[138 µM]	.	.
CNC(=O)N1CCC(OC2CCN(Cc3ccccc3)CC2)CC1	5.7%	-13.4%	i	-0.1%
Cc1ccccc1C(=O)N1CCC(N2CCCCCC2=O)CC1	i	1.7%[138 µM]	i	3.3%[70.6 µM]
Cc1ccc(NC(=O)c2cc(-c3ccc[nH]3)n[nH]2)cc1C	2.5%	1.0%	7.94µM*	2.7%
FC1(F)C[C@@H](c2nnc(C3CC3)o2)N(C2CCSCC2)C1	-4.4%	-13.1%	i	-4.4%
